Screens (PubChem)
An excerpt weighted towards active compounds, which were near 1.2% of everything screened.
KCNH2 WT inh: qHTS for Inhibitors of KCHN2 3.1: Wildtype qHTS | Voltage-gated inwardly rectifying potassium channel KCNH2 (Homo sapiens), Q12809 | U2OS, BacMam KCNH2, thallium flux FluxOr; hits give low values | activity change, % at 1.84 µM | actives 0.37% (n = 340,000);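 active means maximum activity change below -70%; inconclusive means maximum activity change between -70% and -50%; inactive means maximum activity change above -50%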
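U2OS cells transduced with wild-type KCNH2 virus are loaded with FluxOr dye for 45 min, and thallium flux is measured in kinetic reads before and after stimulation buffer. Rate constants are normalized to DMSO controls.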
Tb PGK inh: qHTS Assay to Find Inhibitors of Phosphoglycerate Kinase; Phosphoglycerate kinase, glycosomal (Trypanosoma brucei brucei), P07378; PGK/GAPDH coupled, Kinase-Glo luminescence, 60 min; Potency, µM (series often up to 57.5 µM), without a hit: at the top dose activity change, negative = inhibition, usual class: inhibitors; actives 0.043% (n = 380,000); further: potency means the concentration at half of the fitted maximal effect; nearly all actives have a fitted effect of over 60% in size
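Recombinant glycosomal PGK reaction used 1,3-bisphosphoglycerate generated in-well by GAPDH (100nM final) in 100mM TEA pH 7.6, 5mM MgCl2, 0.01% Tween-20. After 60 minutes at room temperature, ATP was read by Kinase-Glo Plus luminescence end-point.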
GCN5L2 inh: qHTS Assay for Inhibitors of GCN5L2; actives 0.21% (n = 390,000); Histone acetyltransferase KAT2A (Homo sapiens), Q92830; Potency, µM (highest dose often 58.9 µM), inactives show at the highest dose activity change, negative = inhibition, actives largely listed as inhibitors; GCN5L2 HAT assay, ThioGlo1 CoA-SH fluorescence; further: potency means the concentration at half of the fitted maximal effect
Target sequence (Q92830 whole entry, looked up): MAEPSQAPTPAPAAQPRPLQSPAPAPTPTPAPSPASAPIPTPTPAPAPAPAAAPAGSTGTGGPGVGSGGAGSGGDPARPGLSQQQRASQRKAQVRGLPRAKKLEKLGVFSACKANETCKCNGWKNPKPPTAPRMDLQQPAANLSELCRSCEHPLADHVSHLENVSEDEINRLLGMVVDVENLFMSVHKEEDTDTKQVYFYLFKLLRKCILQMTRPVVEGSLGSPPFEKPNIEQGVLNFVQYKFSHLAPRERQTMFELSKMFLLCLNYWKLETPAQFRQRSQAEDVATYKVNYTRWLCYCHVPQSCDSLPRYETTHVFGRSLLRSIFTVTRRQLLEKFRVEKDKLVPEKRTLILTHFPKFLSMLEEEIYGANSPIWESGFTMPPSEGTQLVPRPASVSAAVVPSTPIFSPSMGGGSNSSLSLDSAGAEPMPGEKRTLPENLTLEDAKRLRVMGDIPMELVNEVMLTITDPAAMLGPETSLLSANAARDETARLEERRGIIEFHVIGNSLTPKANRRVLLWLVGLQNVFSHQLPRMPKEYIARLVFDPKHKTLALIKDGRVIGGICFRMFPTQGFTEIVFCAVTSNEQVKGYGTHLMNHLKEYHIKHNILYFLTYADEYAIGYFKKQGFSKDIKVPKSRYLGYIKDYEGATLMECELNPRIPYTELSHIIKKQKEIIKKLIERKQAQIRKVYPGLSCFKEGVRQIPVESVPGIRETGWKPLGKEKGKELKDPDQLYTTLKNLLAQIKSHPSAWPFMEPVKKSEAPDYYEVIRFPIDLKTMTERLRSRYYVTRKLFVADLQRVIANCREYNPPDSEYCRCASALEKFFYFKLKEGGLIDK
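Preincubate 20nM GCN5L2 with compound 15 min, RT → add 50uM ThioGlo1 + 75uM H3(1-25) + 70uM acetyl-CoA → read fluorescence 0 and 20 min. Primary qHTS; fluorescent artifacts likely.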
Pin1 inh: qHTS Assay to Find Inhibitors of Pin1; Peptidyl-prolyl cis-trans isomerase NIMA-interacting 1 (Homo sapiens), Q13526; Pin1 FP peptide displacement, HiFluor488, 10 min; Potency, µM (highest dose often 115 µM), inactives show at the highest dose activity, negative = inhibition, actives largely listed as inhibitors; actives 0.009% (n = 390,000); AID 504891, 2011; active means well fitted inhibition curve with a large enough effect in the polarisation, with a control signal flat, not every such curve was filed as active; inconclusive means small, poorly fitted or top-dose-only effect, or effect the other way, or a change in a side signal; inactive means no such curve, though single readings can be large or run the other way; the % refers to the polarisation; further: potency means the concentration at half of the fitted maximal effect
RGS4 inhibitor: Inhibitors of Regulator of G Protein Signaling (RGS) 4: qHTS | actives 0.039% (n = 390,000) | Regulator of G-protein signaling 4 (Homo sapiens), P49798 | Potency, µM (series often up to 114 µM), for inactives: at the top dose activity change, negative = inhibition, most hits filed as inhibitors | Transcreener GDP fluorescence polarization, RGS4-accelerated GTP hydrolysis; further: potency means the concentration at half of the fitted maximal effect; nearly all actives have a fitted effect of over 75% in size
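MLSMR compounds (23 nl, pin-transferred) preincubated 10 min at room temperature with a 500nM (2x) first reagent, then RGS4 at 900nM (2x) plus Transcreener GDP mix added; fluorescence polarization (620/688 nm) read before and after 90 min at 30 °C.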
KCNH2 3.1 block: qHTS for Inhibitors of KCHN2 3.1: Mutant qHTS; Potassium voltage-gated channel subfamily H member 2, brain isoform KCNH2 3.1 (human); U2OS KCNH2 3.1, thallium flux FluxOr; hits give low values; activity change, % (tested at about 1.8 µM); actives 0.95% (n = 340,000);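 active means maximum activity change below -70%; inconclusive means maximum activity change from -70% to -50%; inactive means maximum activity change above -50%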;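 further: thallium influx rate constant from kinetic fluorescence after stimulation buffer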
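Normalized rate constant (relative to positive and negative DMSO controls) derived from a 2 min kinetic fluorescence read after stimulation; U2OS cells expressing the 3.1 isoform via virus at 1.77 x 10^8 /mL.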
* marks the source's active call; other numbers are inactive results; i = inactive; ? = inconclusive; / = not tested or not shown; [ ] = another dose, or the depositor's remark. Unless noted, the call rests on the fitted dose curve; in most records, active means well fitted curve in the direction sought with a large enough effect; inconclusive means small, poorly fitted or top-dose-only effect, or another doubt; inactive means no such curve, though single readings can be large; an effect the other way counts as inactive or inconclusive. On the % scale 0 is the no-effect control and ±100 the full control effect.

SMILES	KCNH2 WT inh	Tb PGK inh	GCN5L2 inh	Pin1 inh	RGS4 inhibitor	KCNH2 3.1 block
S=C1NC[C@H](Cc2ccccc2)N1CC1CCN(CCCC2CCCC2)CC1	-40	11%	/	2%	4%	-88*
Cc1cccc(NC(=O)C(C)OC(=O)CNC(=O)C2CCCCC2)c1 (configuration not stated)	-144*	8%	/	/	/	7
O=C(NCCc1nc2ccccc2[nH]1)/C(=C/c1ccc(F)cc1)NC(=O)c1ccco1	-72*	2%	-1%	4%	31%	0
O=C(CN1CCCCC1)Nc1ccccc1	0	-4%	1%	-1%	0%	-1
Cc1ccnc(N2C3CCC2CC(O)(c2ccccc2)C3)n1 (configuration not stated)	21	2%	-2%	1%	-3%	8
CC(C)Cc1nn2c(=O)cc(COC(=O)c3cccc(NC(=O)c4cccs4)c3)nc2s1	/	i	-7%	3%	19%	/
CN1CCN(CCCOc2ccc(-c3ccccc3)cc2)CC1	52	3%	-13%	-7%	-21%	-90*
Cc1cc(C)cc(NC(=O)C2CCN(c3cc(C)nc4c(-c5ccc(Cl)cc5)c(C)nn34)CC2)c1	/	-3%	2%	0%	-2%	/
COc1ccccc1C(=O)NCc1nnnn1-c1ccc(C)c(C)c1	/	6%	4%	-2%	10%	/
C=CCN(c1ccccc1)S(=O)(=O)c1cccc(C(=O)NCc2ccco2)c1	-241*	-8%	-7%	?	-19%	-173*
COc1ccc(-c2c[n+]3c4n2CCCCC4=C(c2ccc(Br)cc2)C3)cc1	17	-1%	?	27%	-28%	-169*
Cc1ccc(S(=O)(=O)c2cc3c(=O)n4ccccc4nc3n(Cc3ccco3)c2=N)cc1C	-6	i	16µM*	?	?	-6
CC(=O)N(c1ccccc1C)C1CCCC1	-17	10%	-4%	10%	0%	-31
O=C(NCc1ccccn1)c1ccccc1OCc1ccc(F)cc1	0	-5%	1%	1%	16%	-101*
CC1(C)Cc2c(cnn2-c2ccccc2)C(NC(=O)c2ccoc2)C1 (configuration not stated)	?	4%	-5%	-3%	7%	-41
COc1ccc(CCNC(=O)C2CCC(=O)N(CC3CCCCC3)C2)cc1 (configuration not stated)	12	-4%	12%	-1%	21%	7
CN(C)c1ccc(N2C(=NC(=O)CCC3CCCC3)SC3CS(=O)(=O)CC32)cc1 (configuration not stated)	-281*	i	-3%	-5%	-8%	-1
Cc1nc2sccn2c(=O)c1CCN1CCC(=C(c2ccc(F)cc2)c2ccc(F)cc2)CC1	-149*	i	?	2%	?	-114*
Cc1ccc(C2C3=C(CC(C)(C)CC3=O)OC3=C2C(=O)CC(C)(C)C3)cc1	1	i	-2%	-10%	-41%	-85*
